This is an account of results in PubChem BioAssay AID504333 (National Center for Advancing Translational Sciences (NCATS), 2011).

Screen size: about 360,000 compounds; about 16,000 (4.4%) were called active. Where a call stands in place of a potency, no number is given. Roughly 9% stayed inconclusive and do not appear here. The call rests on the fitted dose curve; in most records, active means well fitted inhibition curve with a large enough effect; inconclusive means small, poorly fitted or top-dose-only effect; inactive means no such curve, though single readings can be large or run the other way. For the sample, actives were picked, then their nearest neighbours and some compounds at random.
Potency means the concentration at half of the fitted maximal effect.

In the experiment the target is Bromodomain adjacent to zinc finger domain protein 2B (Homo sapiens) (UniProt Q9UIF8). The experiment in a line: qHTS Assay for Inhibitors of BAZ2B. Further: nearly all actives have a fitted effect of over 60% in size. The settings on record: AlphaScreen BAZ2B-H3K14Ac peptide displacement; series mostly up to 114 µM. In short, it runs like this: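 BAZ2B 50 nM plus b-H3(5-23)K14Ac 50 nM, PBS pH 7.4/0.01% Tween-20, 30 min RT; compound added (max 110 uM), 30 min RT; streptavidin donor/Ni-chelate acceptor beads 10 ug/mL final, 20 min dark; AlphaScreen read.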
Sequence of Bromodomain adjacent to zinc finger domain protein 2B (Homo sapiens) (Q9UIF8 whole entry, looked up, the tested form may be a part): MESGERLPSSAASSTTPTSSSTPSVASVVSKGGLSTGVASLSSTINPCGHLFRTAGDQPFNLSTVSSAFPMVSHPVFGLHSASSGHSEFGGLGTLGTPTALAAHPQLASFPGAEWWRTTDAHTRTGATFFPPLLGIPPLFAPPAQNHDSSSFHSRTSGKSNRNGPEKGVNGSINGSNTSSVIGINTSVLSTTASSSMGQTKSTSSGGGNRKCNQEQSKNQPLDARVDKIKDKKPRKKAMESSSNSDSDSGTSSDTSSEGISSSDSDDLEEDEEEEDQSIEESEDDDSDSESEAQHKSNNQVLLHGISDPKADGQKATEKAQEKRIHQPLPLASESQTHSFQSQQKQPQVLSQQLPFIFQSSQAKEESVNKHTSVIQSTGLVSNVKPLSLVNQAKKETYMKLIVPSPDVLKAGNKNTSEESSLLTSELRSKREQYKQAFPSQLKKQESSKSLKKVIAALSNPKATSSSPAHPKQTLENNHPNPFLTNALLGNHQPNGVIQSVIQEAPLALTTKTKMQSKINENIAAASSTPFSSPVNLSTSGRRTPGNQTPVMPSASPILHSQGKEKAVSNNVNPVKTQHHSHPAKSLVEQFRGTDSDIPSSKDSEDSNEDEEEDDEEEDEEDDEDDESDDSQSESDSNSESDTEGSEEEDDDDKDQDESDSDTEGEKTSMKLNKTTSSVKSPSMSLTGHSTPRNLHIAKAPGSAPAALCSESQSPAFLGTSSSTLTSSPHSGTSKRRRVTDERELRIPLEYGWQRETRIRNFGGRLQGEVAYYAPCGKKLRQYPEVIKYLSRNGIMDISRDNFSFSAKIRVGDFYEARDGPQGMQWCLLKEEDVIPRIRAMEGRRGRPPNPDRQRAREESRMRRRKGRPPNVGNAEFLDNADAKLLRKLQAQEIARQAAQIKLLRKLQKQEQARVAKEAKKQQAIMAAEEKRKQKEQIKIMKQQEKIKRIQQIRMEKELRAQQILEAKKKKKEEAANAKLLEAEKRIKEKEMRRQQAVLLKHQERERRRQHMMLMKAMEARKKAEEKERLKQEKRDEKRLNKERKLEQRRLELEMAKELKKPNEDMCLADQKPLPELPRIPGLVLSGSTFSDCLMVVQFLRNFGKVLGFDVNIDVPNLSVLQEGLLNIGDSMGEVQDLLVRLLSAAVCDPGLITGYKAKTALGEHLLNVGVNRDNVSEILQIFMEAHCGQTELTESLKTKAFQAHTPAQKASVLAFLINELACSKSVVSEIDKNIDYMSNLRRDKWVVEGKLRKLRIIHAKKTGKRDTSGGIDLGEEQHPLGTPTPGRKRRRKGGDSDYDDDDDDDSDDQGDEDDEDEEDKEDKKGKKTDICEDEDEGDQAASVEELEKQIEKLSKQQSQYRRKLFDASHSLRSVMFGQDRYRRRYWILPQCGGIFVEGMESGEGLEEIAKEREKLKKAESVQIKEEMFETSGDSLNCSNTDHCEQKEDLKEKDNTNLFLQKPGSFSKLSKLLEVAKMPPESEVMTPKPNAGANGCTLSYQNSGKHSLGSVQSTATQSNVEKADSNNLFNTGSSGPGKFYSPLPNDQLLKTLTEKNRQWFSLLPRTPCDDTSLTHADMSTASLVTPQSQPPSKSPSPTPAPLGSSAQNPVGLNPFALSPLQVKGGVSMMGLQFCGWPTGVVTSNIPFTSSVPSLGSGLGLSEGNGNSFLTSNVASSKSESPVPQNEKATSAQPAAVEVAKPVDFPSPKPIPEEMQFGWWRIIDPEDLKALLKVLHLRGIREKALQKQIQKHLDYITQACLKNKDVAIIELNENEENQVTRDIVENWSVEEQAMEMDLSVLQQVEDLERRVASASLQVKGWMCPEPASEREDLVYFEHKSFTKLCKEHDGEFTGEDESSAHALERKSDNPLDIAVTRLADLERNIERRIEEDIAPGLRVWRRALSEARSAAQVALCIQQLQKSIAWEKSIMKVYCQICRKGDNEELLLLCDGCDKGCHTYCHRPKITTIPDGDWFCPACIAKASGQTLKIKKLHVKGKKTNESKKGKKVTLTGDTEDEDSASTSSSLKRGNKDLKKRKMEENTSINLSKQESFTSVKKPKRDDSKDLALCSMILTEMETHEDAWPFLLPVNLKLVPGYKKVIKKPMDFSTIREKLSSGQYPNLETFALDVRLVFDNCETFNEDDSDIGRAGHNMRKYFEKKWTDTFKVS
(Quantitative high-throughput screening tests each substance at several concentrations.)
For the compound `NC(=O)c1c(Nc2nc3c(F)cccc3s2)sc2c1CCCC2`, the Potency result was “inactive”.

Regarding `COc1ccc(Cn2ccnc2SCC(=O)NCc2ccco2)cc1`, the Potency result was “inactive”.

On to `Cc1ccc(C)c(S(=O)(=O)c2nnn3c2nc(N2CCOCC2)c2sccc23)c1`, for which the Potency entry is “inactive”.

For `O=c1cc2nc(-c3ccccc3)nc(SCCOc3ccc(Cl)cc3)n2[nH]1`, the Potency is 50.1 µM (active).

With `CCc1ccccc1NC(=O)CSc1nnc(-c2ccccc2)c(-c2ccccc2)n1`, the Potency result is “inactive”.

With `CCOc1cc(/C=C2\SC(N3CCCCC3)=NC2=O)ccc1O`, the Potency result is “inactive”.

In the case of `CCCN(CCC)C(=O)C1CCCN(c2ncnc3c2nc2n3CCCCC2)C1` (centres undefined), the Potency result is “inactive”.

Take `COC(=O)c1scc(-c2ccccc2)c1S(=O)(=O)Nc1ccccc1`: the Potency result was “inactive”.

In the case of `Cc1ccc(NC(=O)c2oc3ccccc3c2NC(=O)Cc2cccs2)cc1`, the Potency entry is “inactive”.

Take `CCOc1ccccc1NC(=O)Cn1c(=O)n(Cc2ccco2)c(=O)c2sc3ccccc3c21`: the Potency entry is “inactive”.

On to `COc1ccc(NC(=O)C2CCN(c3ccc(Sc4ccc(C)cc4)nn3)CC2)c(OC)c1`, for which the Potency entry was “inactive”.

Regarding `CCOC(=O)c1c(S(=O)(=O)NCC(=O)Nc2ccc(Cl)c(C(F)(F)F)c2)c(C)n(C)c1C`, the Potency entry is “inactive”.

Take `CCCn1ccc2c(OCC(=O)NCc3ccc(F)cc3)cccc2c1=O`: the Potency entry was “inactive”.

In the case of `OCCN1CCN(C(=S)c2ccc(-c3ccccc3)cc2)CC1`, the Potency result is “inactive”.

Take `CCOc1cc(C(=O)NCCc2csc3nc(-c4ccc(C)cc4)nn23)cc(OCC)c1OCC`: the Potency result is “inactive”.

On to `COC(=O)c1ccc(COc2ccc(/C=C/C(=O)c3ccc(OC)c(CSCC(=O)O)c3)cc2OC)cc1`, for which the Potency was 39.8 µM (active).

As to `COc1ccc(NCCc2ccccn2)cc1`, the Potency is 56.2 µM (active).

In the case of `Cc1ccc(S(=O)(=O)N(CC(=O)Nc2ccc(Cl)cc2Cl)c2ccccc2C)cc1`, the Potency result is “inactive”.

For `CCN(CC)CCNc1ncnc2c1cnn2-c1cc(Cl)ccc1C`, the Potency result is “inactive”.

As for `CCOc1cccc2c1N[C@@H](c1ccc(C(=O)O)cc1)[C@H]1CC=C[C@@H]21`, the Potency is 15.8 µM (active).

With `CN(C)c1ccc(Nc2c3c4c(cccc4n(C)c2=O)C(=O)c2ccccc2-3)cc1`, the Potency was 1.58 µM (active).

In the case of `O=C(O)c1ccccc1NC(=O)c1ccccc1-c1ccccc1C(=O)O`, the Potency result was “inactive”.

On to `COc1ccc(S(=O)(=O)n2nc(C)c(S(=O)(=O)N3CCCCCC3)c2C)cc1`, for which the Potency entry was “inactive”.

As for `Cc1ccc(N2CC(c3nnc(Cc4ccccc4Cl)o3)CC2=O)cc1` (centres undefined), the Potency entry was “inactive”.

Consider `Cc1ccccc1C(=O)N1CCN(c2ccc(NC(=O)c3cccs3)cc2)CC1`, for which the Potency entry was “inactive”.

Take `Cc1csc(NC(=O)C2=COCCO2)n1`: the Potency result is “inactive”.

For the compound `Cc1cc2oc(C(=O)N(Cc3ccc(Cl)cc3)Cc3ccco3)c(C)c2cc1Cl`, the Potency result is “inactive”.

On to `C/C(CC(=O)Nc1ccc(N(C)C)cc1)=N\NC(=O)c1ccccc1F`, for which the Potency entry is “inactive”.

In the case of `C#CCOCCOCCOCCNc1nc(N2CCN(C(=O)[C@H](CCC(=O)O)n3cc(C(N)CO)nn3)CC2)nc(N2CCN(C(=O)[C@H](Cc3ccc(O)cc3)n3cc(C(N)[C@H](C)CC)nn3)CC2)n1` (some centres undefined), the Potency was 39.8 µM (active).

Take `COc1ccc(N2C(=O)CS(=O)(=O)C23C(=O)N(Cc2ccc(C)cc2)c2ccccc23)cc1Cl` (centres undefined): the Potency entry was “inactive”.

In the case of `COC(=O)C1=C(C)N(C)C(=S)NC1c1ccccc1` (centres undefined), the Potency result was “inactive”.

With `COc1ccc(CNC(=O)CSc2n[nH]c(-c3ccc(F)cc3)n2)cc1`, the Potency entry was “inactive”.

For `CCC(=O)Nc1ccc(C(=O)N2CCN(C(=O)c3ccco3)CC2)cc1`, the Potency entry is “inactive”.

In the case of `Cc1cc2[nH]ncc2cc1NC(=S)NC(=O)c1ccccc1`, the Potency result is “inactive”.

Take `Cc1ccc(NC(=O)Nc2sc3nc4n(c(=O)c3c2C)CCC(C)CC4)c(Cl)c1` (centres undefined): the Potency entry was “inactive”.

With `CC(=O)c1ccc(NC(=O)CCc2nc(-c3ccc(C)cc3)no2)cc1`, the Potency result is “inactive”.

For `COc1cc(C(CC(=O)NCCC(C)C)N2Cc3ccccc3C2=O)cc(OC)c1OC` (centres undefined), the Potency entry was “inactive”.

Consider `CCOC(=O)c1[nH]c2c(c1-c1ccccc1)C(=O)CC(c1ccc(Cl)cc1)C2` (centres undefined), for which the Potency result is “inactive”.

In the case of `COc1cccc(C(=O)NC(=O)Nc2ccc(-c3cc(C(F)(F)F)nn3-c3ccccc3)cc2)c1`, the Potency entry is “inactive”.

With `COc1ccc(CCNC(=O)CCCn2c(=O)c3ccccc3n(Cc3ccc(C)cc3)c2=O)cc1OC`, the Potency result was “inactive”.

In the case of `Cn1c(COc2ccccc2C(C)(C)C)nc2ccccc21`, the Potency entry was “inactive”.

For `Cc1cccc(NC(=O)Cn2cc(S(=O)(=O)Cc3ccccc3Cl)c3ccccc32)c1`, the Potency result is “inactive”.

On to `COc1ccc(OC)c2[nH]c(=O)c(CCNC(=O)C(=O)c3c[nH]c4ccccc34)cc12`, for which the Potency was 56.2 µM (active).

For `CCN(c1ncnc2c1cnn2-c1ccc(C)cc1)C1CCCCC1`, the Potency entry was “inactive”.

As for `Cc1ccc(NC(=O)COc2ccc(/C=N\NC(=O)c3cccnc3)cc2)cc1C`, the Potency is 56.2 µM (active).

As for `O=c1n(Cc2cccc(C(F)(F)F)c2)c2ccccc2c2nc(-c3ccccc3)nn12`, the Potency entry is “inactive”.

Consider `CN(Cc1ccccc1)C(=O)CCS(=O)(=O)c1cc(Br)cc2c1N(C(=O)C1CC1)CC2`, for which the Potency result is “inactive”.

In the case of `CCN1CCN(c2ncc3c(n2)CC(c2ccccc2O)CC3=O)CC1` (centres undefined), the Potency entry was “inactive”.

Regarding `Cc1ccc(C(=O)Nc2cc3c(cc2N2CCCC2)n(C)c(=O)c(=O)n3C)cc1`, the Potency result was “inactive”.

With `O=C(CSc1nccn1-c1ccc(F)cc1)Nc1cccc2ccccc12`, the Potency was 7.94 µM (active).

As for `Cn1c(=O)c2c(SCC(=O)NCC3CCCO3)nc(-c3ccccc3F)nc2n(C)c1=O` (centres undefined), the Potency entry is “inactive”.

On to `C=CCN(C(=O)c1cc(C)cc(C)c1)C1(C(=O)Nc2ccccc2)CCN(C(C)C)CC1`, for which the Potency result was “inactive”.

For `N#C/C(=C(\O)CCl)c1nnc2n1CCCCC2`, the Potency was 79.4 µM (active).

With `Cc1nn2c(=O)cc(COC(=O)c3cccc(NC(=O)COc4ccccc4Cl)c3)nc2s1`, the Potency result was “inactive”.

With `Cc1cccc(N2CCN(C(=O)c3ccc4c(c3)CCN4S(=O)(=O)c3ccccc3)CC2)c1C`, the Potency result is “inactive”.

Turning to `C=C(C)CNC(=S)N/N=C/c1ccccc1OCC(=O)O`, the Potency entry is “inactive”.

Regarding `CCN1/C(=C/C(=S)Nc2ccccc2)Sc2ccccc21`, the Potency was 22.4 µM (active).

Turning to `CC1CCCN(C(=O)c2cc(-c3ccco3)nc3ccccc23)C1` (centres undefined), the Potency entry was “inactive”.

`COc1ccc(/C=C(/CC(=O)Nc2ccc(C)cc2)c2nc3ccccc3s2)cc1`: the Potency result was “inactive”.

For the compound `COc1ccc(NC(=O)NC(C)c2c(-n3cccc3)sc(C)c2C)cc1OC` (centres undefined), the Potency was 35.5 µM (active).

Consider `COc1ccc(CNC(=O)c2ccc3c(O)c(S(=O)(=O)c4ccccc4)c(=O)[nH]c3c2)cc1`, for which the Potency result was “inactive”.

On to `CCOC(=O)C1CCCN(C(=O)Cn2ncc3c(C)n(Cc4ccc(F)cc4)c(C)c3c2=O)C1` (centres undefined), for which the Potency entry is “inactive”.

`CCOC(=O)c1c(S(=O)(=O)N2CCCC(C(=O)NCc3ccc(F)cc3)C2)c(C)n(CC)c1C` (centres undefined): the Potency result is “inactive”.

Regarding `CCOc1ccc(CCNC(=O)c2c(C)oc3ncn(C)c(=O)c23)cc1`, the Potency result is “inactive”.
